Calls of active or inactive are those of the source.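 The calls were made as follows: active = IC50 of 75 µM or lower for blocking USP2 cleavage of diubiquitin, judged on gels; inconclusive = IC50 above 75 µM but below 100 µM; inactive = IC50 of 100 µM or more.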
Each molecule was assayed against Ubiquitin carboxyl-terminal hydrolase 2 (Homo sapiens) (UniProt O75604) (assay: Inhibitors of USP1/UAF1: Hit Validation in USP2 Diubiquiting Gel Assay). Conditions: USP2 K63-diubiquitin cleavage, SDS-PAGE gel densitometry.
Excerpt: Deubiquitinating enzymes (DUBs) are a class of enzymes that can cleave isopeptide bond formed between the C-terminal carboxylate of ubiquitin and a lysine side-chain amino group on the target protein. Among them, ubiquitin specific proteases (USPs) constitute the largest DUB family. Human USPs are emerging as promising targets for pharmacological intervention because of their connection to a number of human diseases, including prostate, colon and breast cancer (1, 2), pediatric acute lymphoblastic leukemia (3), and familial cylindromatosis (4). The advantage of inhibiting USPs lies in the potential specificity of therapeutic intervention that can lead to better efficacy and reduce nonspecific side effects. In a collaboration between the University of Delaware and the NIH Chemical Genomics Center, a high-throughput screen assay was developed to screen for USP1/UAF1 inhibitors. This miniaturized assay has a fluorescent read-out and is used to screen the NIH Molecular Libraries Small Molecule Repository (MLSMR) in order to identify a small molecule that inhibits USP1. Follow-up assays have also been developed to further test the hits from the primary screen. This assay validates the hits identified from the primary screen using a USP2 diubiquiting gel assay. NIH Chemical Genomics Center [NCGC] NIH Molecular Libraries Probe Centers Network [MLPCN] MLPCN Grant: DA030552 Assay Submitter (PI): Zhihao Zhuang, University of Delaware 1. Priolo, C., et al. (2006) The isopeptidase USP2a protects human prostate cancer from apoptosis. Cancer Res 66, 8625-8632 2. Popov, N., et al. (2007) The ubiquitin-specific protease USP28 is required for MYC stability. Nat Cell Biol 9, 765-774 3. […]
The inhibition assay contains 20 nM USP2, 2 microM K63 linked diubiquitin, and inhibitors at varied concentrations (0.08 microM - 114 microM). […] The intensity of the individual diubiquitin and monoubiquitin band was quantified using Quantity One 4.3.1 (Biorad, Hercules, CA). The percentage of the conversion was determined and used to calculate the reaction rate. […]

Ubiquitin carboxyl-terminal hydrolase 2 (Homo sapiens), sequence (O75604 whole entry, looked up): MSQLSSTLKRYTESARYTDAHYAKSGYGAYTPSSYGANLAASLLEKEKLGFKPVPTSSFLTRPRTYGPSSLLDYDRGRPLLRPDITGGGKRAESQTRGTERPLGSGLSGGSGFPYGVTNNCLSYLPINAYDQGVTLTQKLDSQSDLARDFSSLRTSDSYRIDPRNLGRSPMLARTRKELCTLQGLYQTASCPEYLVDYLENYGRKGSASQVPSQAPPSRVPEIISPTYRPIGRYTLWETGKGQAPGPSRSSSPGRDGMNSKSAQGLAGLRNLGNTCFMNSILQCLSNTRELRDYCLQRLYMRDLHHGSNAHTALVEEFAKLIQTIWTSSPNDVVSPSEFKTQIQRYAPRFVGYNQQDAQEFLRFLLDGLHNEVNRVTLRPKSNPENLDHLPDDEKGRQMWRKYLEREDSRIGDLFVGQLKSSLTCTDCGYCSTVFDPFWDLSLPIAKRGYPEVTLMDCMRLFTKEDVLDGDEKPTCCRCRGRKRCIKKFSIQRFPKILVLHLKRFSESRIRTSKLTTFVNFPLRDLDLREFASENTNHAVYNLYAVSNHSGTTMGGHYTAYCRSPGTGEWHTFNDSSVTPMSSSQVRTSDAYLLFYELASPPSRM

outcome, inactive:
Cc1cccc(CNc2ccnc(-c3ccccc3C(F)(F)F)n2)c1, FC(F)(F)c1ccccc1-c1nc(NCc2cccs2)c2ccccc2n1, Cc1ccccc1-c1nc(NCc2cccs2)c2ccccc2n1

Reference: PubChem BioAssay AID624345 (National Center for Advancing Translational Sciences (NCATS), 2012)
